# Bioassay records deposited in PubChem by National Center for Advancing Translational Sciences (NCATS).
# Shown are actives, neighbours in structure and some others; about 6.5% of the full set was active somewhere.
# FMDV inh – blocks foot and mouth disease virus; FMDV antiviral cell-based qHTS; Potency, µM (series often up to 57.9 µM), inactives show at the top dose activity change, negative = inhibition, actives largely listed as inhibitors; AID 1159524; 410,000 compounds, 1.2% hits; calls by dose curve; tested in HEK293T cells; note: read-out not given here; potency is the fitted concentration of half-maximal effect; nearly all actives have a fitted effect of over 45% in size
# Lassa entry inh – Lassa virus entry inhibition | Lassa virus pseudotype entry inhibition, cell reporter | Potency, µM (series often up to 37.9 µM), inactives show at the top dose activity change, negative = inhibition, most hits filed as inhibitors | 300,000 compounds, 1.2% hits; calls by dose curve; tested in HEK293 cells; note: potency is the fitted concentration of half-maximal effect; nearly all actives have a fitted effect of over 50% in size
# MARV entry inh – inhibitors of Marburg virus binding or cell entry | Marburg virus pseudotyped entry inhibition, cell reporter | Potency, µM (highest dose often 37.8 µM), for the others: top-dose activity change, negative = inhibition, hits mostly inhibitors | 300,000 compounds, 1.8% hits | AID 540276; calls by dose curve; tested in HEK293 cells; note: potency is the fitted concentration of half-maximal effect
# HCMV antiviral – blocks human cytomegalovirus replication. HFF cells, HCMV-luciferase reporter, 72 h; hits give low values. activity change, negative = inhibition, % at 57.5 µM. 410,000 compounds, 4.5% hits. AID 1259415; in the data active = activity change below about -60%; inconclusive = no clear call, values can overlap the other calls; inactive = above about -39%
#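 Human foreskin fibroblasts infected with luciferase-reporter HCMV at MOI 1 PFU/cell, compounds at two doses. Luciferase measured 72 h post infection; normalized to buffer-only basal and Salinomycin (10uM) controls.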
# VACV Venus inh – vaccinia inhibition (Venus reporter); Vaccinia virus Venus reporter expression, fluorescence; Potency, µM (series often up to 36.5 µM), inactives show at the top dose activity change, negative = inhibition, most hits filed as inhibitors; 330,000 compounds, 0.46% hits; calls by dose curve; tested in A549 cells; note: potency is the fitted concentration of half-maximal effect; nearly all actives have a fitted effect of over 30% in size
# VACV mCherry inh – inhibitors of vaccinia virus infection (mCherry reporter signal) | Potency, µM (series often up to 36.5 µM), without a hit: at the top dose activity change, negative = inhibition, actives largely listed as inhibitors | Vaccinia virus mCherry reporter infection, fluorescence | 310,000 compounds, 0.63% hits; calls by dose curve; tested in A549 cells; note: potency is the fitted concentration of half-maximal effect; nearly all actives have a fitted effect of over 35% in size
# * hit, by the source's call; i = inactive; ? = inconclusive; · = no result given; [ ] = remark or other dose. % is set by controls: 0 for no effect and ±100 for the full control effect.
SMILES,FMDV inh,Lassa entry inh,MARV entry inh,HCMV antiviral,VACV Venus inh,VACV mCherry inh
Cc1ccc(C)c(-n2c3nc(=O)n(C)c(=O)c-3cc3ccccc32)c1,-17.5%,·,·,-20.4,·,·
C/C(=N\Nc1nc2ccccc2[nH]1)c1ccc2c(c1)OCO2,-13.0%,?,11.6µM*,6.9,?,?
COC(=O)c1sc2nc(CN3CCN(c4ccc(OC)cc4)CC3)[nH]c(=O)c2c1C,-2.9%,-15.1%,-4.5%,-79.9*,3.2%,-12.8%
CC(=O)c1c(C)n(Cc2ccccc2Cl)c2ccc(O)cc12,?,-5.8%,3.2%[46.1 µM],-62.0*,-0.2%,-11.9%
O=C(Nc1ccccc1)OCC1COC(c2ccccc2)(c2ccccc2)O1 (centres undefined),-17.0%,?,-13.2%,-11.7,-10.2%,-2.2%
COc1cc(/C=C2\C(=O)NC(=O)N(c3ccccc3)C2=O)cc(OC)c1O,2.3%,8.1%,-0.5%,-26.6,·,·
COCCn1ccc2c(OCC(=O)NCc3ccccc3)cccc2c1=O,-0.6%,1.58µM*,22.4%,-9.9,-6.7%,-7.4%
COc1ccc(-c2nc3ccc([N+](=O)[O-])cc3o2)cc1,19.6%,2.3%,?,-91.9*,-4.8%,-16.2%
COCc1c(C(=O)N2CCCCCC2)cnn1-c1nccc(-c2cccs2)n1,30.8%,·,·,·,-9.6%,-10.7%
COc1ccc(S(=O)(=O)Nc2ccc3c(c2)C(=O)N([C@H](C)CO)C[C@H](C)[C@@H](CN(C)S(=O)(=O)c2ccc(OC)cc2)O3)cc1,-7.9%,·,·,-91.8*,?,?
COCCN(C)C(=O)c1cnn(-c2nccc(-c3cc(C)sc3C)n2)c1C,44.1%,·,·,·,5.7%,-10.5%
CCN(c1ccccc1)S(=O)(=O)c1ccc(Cl)c(C(=O)NC2CCN(Cc3ccccc3)CC2)c1,?,?,?,-70.4*,?,?
CC(=O)Oc1c(-c2ccco2)oc2ccccc2c1=O,20.8%,?,?,-8.9,-16.6%,-25.3%
COc1ccc(NC(=S)N2CCN(S(=O)(=O)c3ccc(OC)cc3)CC2)cc1,7.5%,-29.1%[46.1 µM],23.3%[46.1 µM],-13.0,-18.9%,-9.8%
CCOC(=O)C1=C[C@@H](C(C)(C)C)N(S(=O)(=O)c2ccc(C)cc2)[C@H]1c1ccc(Cl)c(Cl)c1,?,·,·,-87.7*,-5.5%,i
Cc1cc(C)c(Cn2c3ccccc3c3cnn(CC(=O)NC4CCC(C)CC4)c(=O)c32)c(C)c1 (centres undefined),-0.3%,-8.9%[46.1 µM],12.1%[46.1 µM],-2.7,-6.4%,-3.5%
CCOC(=O)COc1ccc(C)cc1C(=O)c1ccn2nc(-c3ccc(F)cc3)cc2n1,-8.9%,7.8%[46.1 µM],10.3%[46.1 µM],-5.8,-18.4%,-19.2%
CC(C)(C)c1ccc(-n2ncc3c2CCCC3NC(=O)CCN2CCCCC2=O)cc1 (centres undefined),?,-49.2%,-19.1%,-63.8*,-25.0%,-27.8%
CCN(CC)CCNC(=O)c1ccc(NC(=O)C2CCN(c3ncnc4sc(C)c(C)c34)CC2)cc1,?,·,·,-71.1*,·,·
COc1ccc2c(c1)c1ccc3c(c1n2C)C(=O)C=CC3=O,28.2µM*,·,·,1.9,-16.0%,-20.2%
O=C(Cc1n[nH]c(=O)c2ccccc12)OCc1c(Cl)cccc1Cl,-1.7%,0.631µM*,0.517µM*,-67.6*,20.1%,?
Cc1cc(C)cc(NC(=S)N2CCC(c3nc4ccccc4s3)CC2)c1,·,-27.6%,0.4%,-85.3*,-8.1%,-10.2%
CC(C)(C)c1ccc(S(=O)(=O)/C=C\C#N)cc1,39.8µM*,·,2.51µM*,·,·,·
CCOc1ccc(C(=O)OCC(=O)N2CCCC2)cc1OCC,25.5%,0.1%,9.3%[46.1 µM],14.8,-4.2%,24.5%
CCOC(=O)c1c(NC(=O)CN2CCN(C(=O)c3ccco3)CC2)sc(C)c1C,-24.7%,11.2µM*,?,-3.3,?,?
SMILES,FMDV inh,Lassa entry inh,MARV entry inh,HCMV antiviral,VACV Venus inh,VACV mCherry inh
COC(=O)Cc1[nH]n(-c2nc3ccccc3s2)c(=O)c1C(C)=Nc1ccc(Cl)cc1,1µM*,·,·,19.0,·,·
O=C(O)c1ccc(S(=O)(=O)/N=C2\C=C(Nc3ccccc3F)C(=O)c3ccccc32)cc1,?,?,?,-98.3*,?,?
N#C/C(=C\c1cccc(NC(=O)c2ccccc2Cl)c1)C(=O)NCCc1ccccc1,28.2µM*,?,11.2µM*,?,-5.1%,-25.2%
COc1ccc(-c2csc(N3CCN(c4cc(C)nc5ccccc45)CC3)n2)cc1OC,0.0%,?,?,-111.9*,-5.6%,?
N#C/C(=C\c1cccn1-c1ccccc1)C(=O)NC1CCCCC1,-27.4%,3.7%,?,60.7,4.0%,-6.2%
O=C1NC(=S)S/C1=C/c1ccc(N2CCOCC2)o1,?,-9.5%,?,·,i,i
O=C(/C=C/c1ccccc1)N1CCOCC1,15.4%,·,·,39.3,·,·
CCCN(CCC)CC(O)Cn1cc(/C=C/C(=O)c2ccc(OC)cc2)c2ccccc21 (centres undefined),-14.4%,?,?,8.4,-25.4%,i
COc1ccc(-c2noc(CN(C(=O)COc3cc(C)c(Br)c(C)c3)C(C)C)n2)cc1,-20.4%,-22.3%[46.1 µM],?,?,-14.2%,i
CCc1noc(C)c1C(=O)Nc1cccc2ncccc12,-13.5%,·,·,7.6,·,·
Cc1oc(C(C)(C)C)cc1C(=O)NC(Cc1ccccc1)C(=O)O (centres undefined),8.6%,?,?,-77.2*,3.6%,-9.5%
Cc1ccc(C)c(Nc2nc3c(S(=O)(=O)c4ccc(Br)cc4)nnn3c3ccsc23)c1,-16.0%,?,·,-95.1*,?,?
Cc1ccc2c3c(cccc13)-c1ccccc1C2=O,71.3%,?,-1.7%,16.1,-8.8%,-23.5%
O=C(NCc1cccnc1)c1cnn(-c2nccc(-c3cccs3)n2)c1C1CC1,-18.3%,·,·,·,-11.9%,-27.2%
CCn1cc(C(=O)NCCc2ccc(C)cc2)c(=O)c2cc(S(=O)(=O)N(C)C)ccc21,-21.2%,-2.3%[46.1 µM],9.2%[46.1 µM],-11.5,-23.0%,i
CC(C)(C)c1ccc(C(=O)NCCOc2ccccc2)cc1,20µM*,?,1.58µM*,?,-9.8%,-3.0%
Cc1cc(C)cc(C(=O)N2CC(=O)Nc3ccccc32)c1,-7.0%,?,?,-80.6*,?,-18.9%
